In PubChem BioAssay AID720708 (National Center for Advancing Translational Sciences (NCATS), 2013):
Among all 360,000 compounds or so, about 660 (0.18%) were called active. Another 2% or so got no clear call; they are omitted. Calls follow the shape of the dose curve; as a rule, active = well fitted inhibition curve with a large enough effect; inconclusive = small, poorly fitted or top-dose-only effect; inactive = no such curve, though single readings can be large or run the other way. Shown is part of a subset that was picked to be rich in actives. Where a call stands in place of a potency, no number is given.

target: Rap guanine nucleotide exchange factor 4 (Homo sapiens) (UniProt Q8WZA2); assay: qHTS for Antagonist of cAMP-regulated guanine nucleotide exchange factor 2 (EPAC2): primary screen; conditions: EPAC2 GEF exchange of Rap1B-BODIPY-GDP, fluorescence; series mostly up to 114 µM; also: nearly all actives have a fitted effect of over 45% in size
Source text: In multi-cellular eukaryotic organisms, the effects of cAMP are transduced by two ubiquitously-expressed intracellular cAMP receptors, the classic protein kinase A/cAMP-dependent protein kinase (PKA/cAPK) and the more recently discovered exchange protein directly activated by cAMP/cAMP-regulated guanine nucleotide exchange factor (EPAC/cAMP-GEF). Both PKA and EPAC are ubiquitously expressed in all tissues, and an increase in intracellular cAMP levels will lead to the activation of both PKA and EPAC. Therefore, careful dissections of the individual role and relative contribution of EPAC and PKA within the overall cAMP signaling in various model systems are critical for further elucidating the mechanism of cAMP signaling. To date no EPAC-specific antagonists and agonist, as well as isoform-specific agonists have been reported, and developing EPAC-specific pharmacological probes to determine the physiological functions that EPAC play in the overall cAMP-mediated signaling remains a major challenge within the research field. Furthermore, identified regulators of EPAC may lead to new mechanism-based therapeutic strategies specifically targeting the EPAC / cAMP-signaling components as EPAC has been implicated to play important roles in major human pathological conditions such as diabetes, heart disease, and cancer.
This qHTS will be used to screen the Molecular Libraries Small Molecule Repository (MLSMR) as a concentration-titration series using the NCGC unique quantitative screening (qHTS) platform to find inhibitors for EPAC2. In addition, this assay will also be used as a counterscreen for the EPAC1 qHTS. This fluorescent based assay is developed and validated for EPAC2 that measures exchange using EPAC effector Rap1 complex with BODIPY-GDP, a GDP analog with a tethered fluorophores. Inhibitors are identified by monitoring the change in fluorescence signal as the exchanged free BODIPY-GDP has a reduced fluorescence compared to Rap1-bound BODIPY-GDP. Decrease in signal (inhibition) is the desired outcome for the EPAC2 antagonist while no activity in this assay is desired for the EPAC1 antagonist counterscreen.
NIH Chemical Genomics Center [NCGC]
NIH Molecular Libraries Probe Centers Network [MLPCN]
Assay Submitter (PI): Xiaodong Cheng, The University of Texas, Medical Branch
Briefly, three uL of reagents (100 nM EPAC2, 250 nM RAP1B-BODIPY-GDP, 50 uM GDP) were dispensed into a 1536-well Greiner black solid-bottom medium binding assay plate. Controls and test compounds (23 nL) were transferred to the plate via a Kalypsys pin tool equipped with a 1536-pin array. The plates were centrifuged at 1,000 rpm for 15 seconds followed by 5 minute incubation at room temperature. The assay plates were read at 5 minute intervals for 30 minutes in the ViewLux plate reader using 480nm excitation and 540nm emission filters. The results were normalized to the agonist positive control ATA and DMSO.
Potency is read from the fitted curve at half-maximal effect.

Chain of Rap guanine nucleotide exchange factor 4 (Homo sapiens) (Q8WZA2 whole entry, looked up): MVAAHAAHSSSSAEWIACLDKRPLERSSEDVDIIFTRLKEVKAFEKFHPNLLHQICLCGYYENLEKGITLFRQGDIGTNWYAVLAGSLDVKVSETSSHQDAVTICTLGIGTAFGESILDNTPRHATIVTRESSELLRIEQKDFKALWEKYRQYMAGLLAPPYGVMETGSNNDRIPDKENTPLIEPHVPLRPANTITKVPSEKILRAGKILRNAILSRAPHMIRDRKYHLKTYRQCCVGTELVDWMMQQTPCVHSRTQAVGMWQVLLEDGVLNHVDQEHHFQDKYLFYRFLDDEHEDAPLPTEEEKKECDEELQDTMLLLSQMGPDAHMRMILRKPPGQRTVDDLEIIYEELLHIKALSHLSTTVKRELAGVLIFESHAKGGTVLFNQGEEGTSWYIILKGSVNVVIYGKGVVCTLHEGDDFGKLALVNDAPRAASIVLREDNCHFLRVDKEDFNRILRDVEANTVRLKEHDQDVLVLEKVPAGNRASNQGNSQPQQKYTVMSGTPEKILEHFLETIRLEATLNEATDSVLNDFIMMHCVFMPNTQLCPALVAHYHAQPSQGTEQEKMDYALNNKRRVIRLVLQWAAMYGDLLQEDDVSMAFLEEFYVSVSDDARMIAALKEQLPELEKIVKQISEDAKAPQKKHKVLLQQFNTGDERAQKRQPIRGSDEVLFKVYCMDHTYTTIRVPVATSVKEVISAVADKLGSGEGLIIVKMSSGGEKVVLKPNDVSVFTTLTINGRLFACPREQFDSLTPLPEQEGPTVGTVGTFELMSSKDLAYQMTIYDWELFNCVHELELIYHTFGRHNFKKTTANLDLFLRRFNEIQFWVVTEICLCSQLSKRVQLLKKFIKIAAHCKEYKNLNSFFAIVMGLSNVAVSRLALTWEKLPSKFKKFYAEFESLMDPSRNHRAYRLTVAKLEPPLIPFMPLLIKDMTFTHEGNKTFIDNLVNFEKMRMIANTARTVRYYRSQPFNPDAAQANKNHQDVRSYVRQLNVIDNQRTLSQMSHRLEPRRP

SMILES	Potency
C=CCSC(CC)(CC)C(N)=O	inactive
Cc1ccc(C)c(-n2ccnc2SCC(N)=O)c1	inactive
C[N+](C)(C)CCNC(=O)c1cc[n+](Cc2ccccc2)c(/C=N/O)c1	inactive
COc1ccc(OCCCC(=O)Nc2cccc(S(=O)(=O)N3CCCCCC3)c2)cc1	inactive
CCC(=O)N1CCc2cc(S(=O)(=O)NC(C(=O)N3CCc4ccccc4C3)C(C)C)ccc21 (stereo not drawn)	inactive
N#CC(C(N)=O)=C1CCC2(CC1)OCCCCO2	inactive
COc1ccc(CN(C)C(=O)CC(c2ccccc2)c2ccccc2)cc1	50.1 µM (active)
Cc1cc(C)nc(SC2CCCCC2NS(=O)(=O)c2ccc(Cl)cc2)n1 (stereo not drawn)	inactive
COc1ccc(C2CC(c3cccs3)=Nc3ccccc3S2)cc1OC (stereo not drawn)	inactive
CCC1Nc2ncnc(N3CCN(c4ccccc4)CC3)c2N(Cc2ccc(Cl)cc2)C1=O (stereo not drawn)	inactive
COc1ccc(C2CC(=O)n3c(nc4ccccc43)S2)cc1OC (stereo not drawn)	17.8 µM (active)
COc1ccc(-c2ccc(CN3C(CC(C)C)C(=O)N(Cc4cn(CC5CCCCC5)nn4)CCS3(=O)=O)cc2)cc1 (stereo not drawn)	inactive
NC(Cc1ccccc1)c1csc(Nc2cc(Oc3ccccc3)ncn2)n1 (stereo not drawn)	inactive
CCCCn1nc(C(=O)OCC(=O)Nc2sccc2C(N)=O)c2ccccc2c1=O	inactive
CN(Cc1ccccc1)C(=O)COc1ccccc1	inactive
CCOC(=O)c1c(-c2ccccc2)oc2cc(Br)c(O)c(C=O)c12	inactive
O=C(Nc1ccc2c(c1)OCCO2)C1c2ccccc2OCC(=O)N1Cc1ccccn1 (stereo not drawn)	inactive
CCN1CCCC1CNC(=O)c1ccc2c(c1)NC(=O)/C(=C\c1ccccc1F)S2 (stereo not drawn)	inactive
COc1ccc(Oc2cn[nH]c2-c2ccc(OC)cc2O)cc1	56.2 µM (active)
CCOC(=O)[C@]12CCCC=C1N(CCC1=CCCCC1)C(=O)[C@H](CC(=O)N1CCN(C(=O)c3ccco3)CC1)C2	inactive
CCC(CC)C(C(=O)NC1CCCC1)N1CCN(c2cc(C)nc3ccccc23)CC1 (stereo not drawn)	inactive
Cc1ccc(C(=O)N[C@H](C(=O)N2CCN(c3ncccn3)CC2)C(C)C)cc1	inactive
CC1(C(=O)NCc2ccccc2)CSCC(=O)N1CCCn1ccnc1 (stereo not drawn)	inactive
COc1ccc(N(CC(=O)NC2CCCCC2)S(=O)(=O)c2c(C)[nH]c(=O)[nH]c2=O)cc1	inactive
c1ccc(-c2ccnc3nc(-n4cccc4)nn23)cc1	inactive
COCOCCn1cc(CN2CCS(=O)(=O)N(Cc3ccc(-c4cccc(N(C)C)c4)cc3)C(CC(C)C)C2=O)nn1 (stereo not drawn)	inactive
Cn1nnnc1SCC(=O)NNC(=O)c1ccc(Br)cc1	inactive

SMILES	Potency
COc1ccc(-c2cn[nH]c2-c2ccc(OC)cc2)cc1	inactive
CN[C@H]1C[C@H]2c3cc(Oc4ccccc4C)ccc3CCN2C(=O)[C@H]1[C@H](C)O	inactive
CC(=O)Nc1ccc(SC[C@H](Cc2ccccc2)N2CC[C@@H](C)CCC2=O)cc1	inactive
COc1ccc(CNC(=O)C(=O)NCC2OCCN2C(=O)c2ccc(OC)cc2)cc1 (stereo not drawn)	inactive
Cc1[nH]c2ccccc2c1C(=O)c1cc([C@H](NC(=O)OC(C)(C)C)C(C)C)sc1N	inactive
Cc1oc2cc(Br)c(O)c(Br)c2c1C(=O)c1ccccc1	28.2 µM (active)
O=[N+]([O-])c1cc(Cl)cc(/C=N/NC(=S)Nc2cc(S(=O)(=O)N3CCOCC3)ccc2Cl)c1O	56.2 µM (active)
CCCN1CC=C2C(C#N)=C(N)C(C#N)(C#N)C(c3cc(OC)ccc3OC)C2C1 (stereo not drawn)	39.8 µM (active)
C/C(=N\NC(=O)c1cccnc1)c1ccc(-n2ccnc2)cc1	inactive
O=C(O)c1ccc(/C=C2\SC(=S)N(NC(=O)c3ccc(Br)cc3)C2=O)cc1	inactive
CO[C@@H]1CN(C)C(=O)c2cc(NC(=O)C3CC3)ccc2OC[C@H](C)N(C(=O)CN2CCOCC2)C[C@@H]1C	inactive
CC1(C(=O)NS(=O)(=O)c2cccc(OC(F)F)c2)CCN1C(=O)COc1ccc(Cl)cc1 (stereo not drawn)	inactive
COc1ccc(NC(=O)C2(C)Cc3c(-c4ccc(C(N)=O)cc4)ccnc3O2)cc1 (stereo not drawn)	inactive
COC(=O)Cc1ccc(N(Cc2ccccc2F)S(=O)(=O)c2ccc(Br)cc2)cc1	inactive
O=C1OCCN1C(=O)[C@H]1[C@H](c2ccc(Cl)cc2)C(c2cccc(Cl)c2)=NN1c1ccc(Br)cc1	inactive
CC(C)(C)NC(=O)C(CCc1ccccc1)n1c(=O)c(-c2ccccc2)nc2ccccc21 (stereo not drawn)	inactive
CC(C)N(C(=O)Cn1cc(S(=O)(=O)CC(=O)N2CCOCC2)c2ccccc21)C(C)C	inactive
Cc1cc(NC(=O)CN2CCC(O)(c3cccc(F)c3)CC2)no1	inactive
O=C(CSc1n[nH]c(-c2cccs2)n1)N1CCCCC1	inactive
CCNC(=S)N1CCC(c2nc3cc(C)c(C)cc3[nH]2)CC1	inactive
C[C@H](CO)N1C[C@H](C)[C@@H](CN(C)C(=O)c2cnccn2)Oc2ncc(Br)cc2C1=O	inactive
Cc1cccc(C)c1NC(=O)C(c1cccc2ccccc12)n1c(=O)c(-c2ccco2)nc2ccccc21 (stereo not drawn)	inactive
CC(=O)CSc1nc(CCc2ccccc2)c(C#N)c(=O)[nH]1	inactive
COc1ccc(/C=C2\SC(=N)N(c3ccc(F)cc3)C2=O)cc1	inactive
CCC1CCCCN1CCNS(=O)(=O)c1ccc2c(c1)CCN2C(C)=O (stereo not drawn)	inactive
O=C1Nc2ccccc2-n2nnnc2C1N1CCN(c2cccc(C(F)(F)F)n2)CC1 (stereo not drawn)	inactive
